Reference: article PMC8384837, “Expanding the binding specificity for RNA recognition by a PUF domain”

Assays:
Assay in all cases: yeast three-hybrid, YBZ-1, SC-Leu-His + 0.5 mM 3-AT, 4 days
Settings in all cases: tags: N-Gal4 AD-HA kept; label: inside an RPR1-promoter hybrid RNA with tandem MS2 sites; ssRNA
[1] = target: PUM1 PUF domain R8-CWR (Homo sapiens, UniProt Q14671 828-1176, N1122C;Y1123W;Q1126R)
Outline: (§1)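 Sequencing with Illumina followed PCR amplification of the repeat regions from transformants grown four days on SC-Leu (input) or SC-Leu-His + 0.5 mM 3-AT (selection). The transformants were strain YBZ-1 with a LexA–MS2 coat fusion and a HIS3 reporter, carrying Pumilio-1 PUF domain libraries and matching RNA elements. The interaction score is the log change in variant frequency from input to selection, computed in log2 with a pseudocount of 1 for absent variants.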

[2] = target: PUM1 PUF domain R1-RRV (Homo sapiens, UniProt Q14671 828-1176, S863R;Q867V)
Outline: as §1

[3] = target: PUM1 PUF domain R7-VER (Homo sapiens, UniProt Q14671 828-1176, S1079V;N1080E;E1083R)
Outline: as §1

[4] = target: PUM1 PUF domain R8-KYA (Homo sapiens, UniProt Q14671 828-1176, N1122K;Q1126A)
Outline: as §1

[5] = target: PUM1 PUF domain R8-KWR (Homo sapiens, UniProt Q14671 828-1176, N1122K;Y1123W;Q1126R)
Outline: as §1

[6] = target: PUM1 PUF domain R5-DWH (Homo sapiens, UniProt Q14671 828-1176, C1007D;R1008W;Q1011H)
Outline: as §1

[7] = target: PUM1 PUF domain R5-RAP (Homo sapiens, UniProt Q14671 828-1176, C1007R;R1008A;Q1011P)
Outline: as §1

[8] = target: PUM1 PUF domain R5-RKV (Homo sapiens, UniProt Q14671 828-1176, C1007R;R1008K;Q1011V)
Outline: as §1

[9] = target: T1, PUM1 PUF domain R6-KYR (Homo sapiens, UniProt Q14671 828-1176, N1043K;Q1047R)
T1 sequence: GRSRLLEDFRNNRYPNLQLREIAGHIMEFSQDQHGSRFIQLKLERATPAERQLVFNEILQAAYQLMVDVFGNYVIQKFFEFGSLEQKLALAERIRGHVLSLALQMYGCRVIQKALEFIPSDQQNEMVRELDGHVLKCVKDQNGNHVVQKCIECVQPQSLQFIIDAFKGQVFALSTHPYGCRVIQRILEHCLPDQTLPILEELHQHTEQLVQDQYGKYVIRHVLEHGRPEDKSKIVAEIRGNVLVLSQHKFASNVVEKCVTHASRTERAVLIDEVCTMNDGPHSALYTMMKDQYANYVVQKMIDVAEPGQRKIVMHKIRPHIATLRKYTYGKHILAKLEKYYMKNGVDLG
Outline: as §1

[10] = target: PUM1 PUF domain R3-VNV (Homo sapiens, UniProt Q14671 828-1176, C935V;R936N;Q939V)
Outline: as §1

Q: For “GGCUAGAACUAGUGGAUCCCCCGGCGCCCGGCGGCUCGAGCCCGGGUAAGGGUAAAUAGUCUGCAUGCCGCCGGGCGCCAUGCCUGCAGGUCGACUCUAGAAAACAUG”, which binding signal [1] is on record?
A: The binding signal was 2.72 log2 enrichment (interaction score).

Q: With “GGCUAGAACUAGUGGAUCCCCCGGCGCCCGGCGGCUCGAGCCCGGGUAAGUGUAAAUUGUCUGCAUGCCGCCGGGCGCCAUGCCUGCAGGUCGACUCUAGAAAACAUG” as the sequence, how does the binding signal [2] read?
A: The binding signal was 3.36 log2 enrichment (interaction score).

Q: With “GGCUAGAACUAGUGGAUCCCCCGGCGCCCGGCGGCUCGAGCCCGGGUAAGUUUAAAUAGUCUGCAUGCCGCCGGGCGCCAUGCCUGCAGGUCGACUCUAGAAAACAUG” as the sequence, how does the binding signal [3] read?
A: The binding signal was 3.22 log2 enrichment (interaction score).

Q: What does the source list for “GGCUAGAACUAGUGGAUCCCCCGGCGCCCGGCGGCUCGAGCCCGGGUAAGCGUAAAUAGUCUGCAUGCCGCCGGGCGCCAUGCCUGCAGGUCGACUCUAGAAAACAUG”?
A: binding signal [4]: 3.04 log2 enrichment (interaction score); binding signal [1]: 4.31 log2 enrichment (interaction score); binding signal [5]: 6.68 log2 enrichment (interaction score)

Q: How did the binding signal [2] turn out when “GGCUAGAACUAGUGGAUCCCCCGGCGCCCGGCGGCUCGAGCCCGGGUAAGUGUAAAUCGUCUGCAUGCCGCCGGGCGCCAUGCCUGCAGGUCGACUCUAGAAAACAUG” was run?
A: The binding signal was 3.63 log2 enrichment (interaction score).

Q: For “GGCUAGAACUAGUGGAUCCCCCGGCGCCCGGCGGCUCGAGCCCGGGUAAGUGUGAAUAGUCUGCAUGCCGCCGGGCGCCAUGCCUGCAGGUCGACUCUAGAAAACAUG”, which binding signal [6] is on record?
A: Its binding signal is 4.75 log2 enrichment (interaction score).

Q: Which binding signal [7] does the source give for “GGCUAGAACUAGUGGAUCCCCCGGCGCCCGGCGGCUCGAGCCCGGGUAAGUGUCAAUAGUCUGCAUGCCGCCGGGCGCCAUGCCUGCAGGUCGACUCUAGAAAACAUG” here?
A: The binding signal was 4.21 log2 enrichment (interaction score).

Q: And the binding signal [8]?
A: Its binding signal is 2.43 log2 enrichment (interaction score).

Q: How did the binding signal [9] turn out when “GGCUAGAACUAGUGGAUCCCCCGGCGCCCGGCGGCUCGAGCCCGGGUAAGUGUAAAUAGUCUGCAUGCCGCCGGGCGCCAUGCCUGCAGGUCGACUCUAGAAAACAUG” was run?
A: The binding signal was 5.19 log2 enrichment (interaction score).

Q: What about the binding signal [10] of the same sequence?
A: The binding signal was 3.12 log2 enrichment (interaction score).

Q: And the binding signal [1]?
A: Its binding signal is 4.45 log2 enrichment (interaction score).

Q: And the binding signal [5]?
A: Its binding signal is 5.93 log2 enrichment (interaction score).

Q: “GGCUAGAACUAGUGGAUCCCCCGGCGCCCGGCGGCUCGAGCCCGGGUAAGUGUUAAUAGUCUGCAUGCCGCCGGGCGCCAUGCCUGCAGGUCGACUCUAGAAAACAUG” was tested. Which binding signal [7] did it give?
A: The binding signal was 0.85 log2 enrichment (interaction score).

Q: Which binding signal [2] does the source give for “GGCUAGAACUAGUGGAUCCCCCGGCGCCCGGCGGCUCGAGCCCGGGUAAGUGUAAAUGGUCUGCAUGCCGCCGGGCGCCAUGCCUGCAGGUCGACUCUAGAAAACAUG” here?
A: Its binding signal is 1.17 log2 enrichment (interaction score).
